According to PubChem BioAssay AID1159580 (chemical genetic matrix, 2015):
Screen size: about 5,500 compounds; about 2,000 (36%) were called active. Another 18% or so got no clear call; they are omitted. No stated cut-off is given here; in the data, active means normalized growth mostly below about 0.91 (no sharp cut-off); inconclusive means no clear call, values can overlap the other calls; inactive means mostly above about 0.92. Some of the results follow.

Experiment: chemical genetic growth profiling, strain panel (AID 1159580);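 further: tested at 20 µM; growth read once vehicle control cultures reached saturation at 30 °C; 1 = growth at the plate median or of vehicle wells; lower values mean less growth of the strain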
Conditions: S. cerevisiae deletion strains, growth OD

Measured: normalized growth

CCN(CC)CCNC(=O)c1ccc(NC(C)=O)cc1
inactive: locus YAL040C, strain CLN3, hits give low values 0.985 | locus YDR150W, strain NUM1, hits give low values 0.975 | locus YER002W, strain NOP16, hits give low values 0.969 | locus YGR078C, strain PAC10, hits give low values 0.985 | locus YGR229C, strain SMI1, hits give low values 1.01 | locus YHR030C, strain SLT2, hits give low values 0.999 | locus YHR079C, strain IRE1, hits give low values 1.03 | locus YJL095W, strain BCK1, hits give low values 1.02 | locus YJR066W, strain TOR1, hits give low values 0.971 | locus YLR113W, strain HOG1, hits give low values 1.03 | locus YMR307W, strain GAS1, hits give low values 1.01 | locus YNL175C, strain NOP13, hits give low values 0.983 | locus YNL183C, strain NPR1, hits give low values 0.959 | locus YNL197C, strain WHI3, hits give low values 0.984 | locus YNL224C, strain SQS1, hits give low values 1.01 | locus YOR083W, strain WHI5 (second series), hits give low values 0.979 | locus YOR231W, strain MKK1, hits give low values 1.04 | locus YPL256C, strain CLN2, hits give low values 1.08
